We go through 40 molecules from PubChem BioAssay AID2578 (National Center for Advancing Translational Sciences (NCATS), 2010).

Each structure is given as a SMILES string. The source made the active and inactive calls. Calls come from the whole dose curve; as a rule, active = well fitted curve in the direction sought with a large enough effect; inactive = no such curve, though single readings can be large or run the other way.

Alpha-galactosidase A (Homo sapiens), sequence (P06280 whole entry, looked up): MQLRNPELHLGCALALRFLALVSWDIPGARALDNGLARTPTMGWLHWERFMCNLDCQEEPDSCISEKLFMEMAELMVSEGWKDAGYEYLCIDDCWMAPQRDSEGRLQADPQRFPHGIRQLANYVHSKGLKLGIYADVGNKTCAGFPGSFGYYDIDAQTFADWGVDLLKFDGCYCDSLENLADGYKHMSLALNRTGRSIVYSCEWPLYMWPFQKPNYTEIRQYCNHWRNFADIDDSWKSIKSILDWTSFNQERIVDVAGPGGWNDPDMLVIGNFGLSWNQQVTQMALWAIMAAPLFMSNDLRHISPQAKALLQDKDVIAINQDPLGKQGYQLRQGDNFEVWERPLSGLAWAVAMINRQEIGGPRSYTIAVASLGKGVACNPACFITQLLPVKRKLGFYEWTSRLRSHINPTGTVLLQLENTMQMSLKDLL

For the test, the target named is Alpha-galactosidase A (Homo sapiens) (UniProt P06280). As to the kind of experiment: qHTS Assay for Inhibitors and Activators of N370S glucocerebrosidase as a Potential Chaperone Treatment of Gaucher Disease: Alpha-Galactosidase Counterscreen. The settings on record: purified enzyme, 4-MU-alpha-Gal fluorescence, 20 min; series mostly up to 57.5 µM. An excerpt:
NIH Chemical Genomics Center [NCGC] NIH Molecular Libraries Probe Production Centers Network [MLPCN] MLPCN Grant: MH086442-01 Assay Submitter (PI): Wei Zheng Glucocerebrosidase (GC) catalyzes the hydrolysis of beta-glucocerebroside to glucose and ceramide in lysosomes. Mutations in the glucocerebrosidase gene result in Gaucher disease, an autosomal recessive lysosomal storage disorder. Many of the mutations encountered in patients with Gaucher disease are missense alterations that may cause misfolding, decreased stability and/or mistrafficking of this lysosomal protein. […] These inhibitors include iminosugar analogs and three non-iminosugar inhibitors identified from a previous HTS of 62,000 compounds with the wild type recombinant enzyme. However, the enhancement of enzyme activity by the chaperone action of an enzyme inhibitor must be balanced against the direct inhibition of the enzyme. An enzyme activator could also function as a chaperone by binding to the enzyme and helping to correct its misfolding and mistrafficking. While activators for GC have not yet been identified, they may have better therapeutic potential than inhibitors. Therefore the discovery and development of chemical activators may provide a new strategy for the chaperone therapy. To characterize compound selectivity, selected hits from the primary screen were screened against purified alpha-galactosidase, a related sugar hydrolase. Alpha-galactosidase is a homodimeric glycoprotein that hydrolyzes the terminal alpha-galactosyl moieties from glycolipids and glycoproteins.
NCGC Assay Protocol Summary: This is a fluorogenic enzyme assay with 4-Methylumbelliferyl alpha-D-galactopyranoside as the substrate and human […] as the enzyme preparation. Upon the hydrolysis of this fluorogenic substrate, the resulting product, […]. 4-Methyllumbelliferone, can be excited at 365 nm and emits at 440 nm. This fluorescence which can be detected by a standard fluorescence plate reader. Data were normalized to the controls for basal activity (without enzyme) and 100% activity (with enzyme). In the AC50 values were determined from concentration-response data modeled with the standard Hill equation. Assay buffer: 50 mM citric acid (titrated with potassium phosphate to pH 4.5), 0.005% Tween-20, pH 4.5. (pH 4.5 is an optimal condition for this enzyme assay) 1536-well assay protocol for the human alpha-galactosidase: (1) Add 2 ul/well of enzyme (12 nM final) (2) Add 23 nL compounds in DMSO solution. The final titration was 0.7 nM to 77 uM. (3) Add 1 ul of substrate ([…]) (4) Incubate at room temperature for 20 min. (5) Add 2 ul stop solution (1M NaOH and 1M Glycine mixture, pH 10) (6) Detect the assay plate in a ViewLux plate reader (PerkinElmer) with Ex=365 nm and Em=440nm. Keywords: MLSMR, MLPCN, NIH Roadmap, qHTS, NCGC, : Alpha-galactosidase, Fabry Disease, pharmacological chaperone, chaperone therapy
For the molecule `O=S(=O)(c1ccc(F)cc1)N1CCN(c2nc(-c3cccc(Br)c3)nc3ccccc23)CC1`, the molecule was classed as inactive. The result for `O=S(=O)(c1ccccc1Cl)N1CCN(c2nc(-c3cccs3)nc3ccccc23)CC1` reads “inactive”. As to `O=S(=O)(c1ccc(C(F)(F)F)cc1)N1CCN(c2nc(-c3ccccc3)nc3ccccc23)CC1`, the outcome was inactive. With `Cc1ccc(S(=O)(=O)N2CCN(c3nc(-c4ccc(F)cc4)nc4cc(Cl)ccc34)CC2)cc1` the entry was “inactive”.

With `O=[N+]([O-])c1ccc(S(=O)(=O)N2CCN(c3nc(-c4cccs4)nc4ccccc34)CC2)cc1`, the molecule was called inactive.

Regarding `O=[N+]([O-])c1ccccc1S(=O)(=O)N1CCN(c2nc(-c3cccs3)nc3ccccc23)CC1`, the result was inactive. Take `N#Cc1ccccc1S(=O)(=O)N1CCN(c2nc(-c3cccs3)nc3ccccc23)CC1`: the result was inactive. With `O=S(=O)(c1cccc(C(F)(F)F)c1)N1CCN(c2nc(-c3cccs3)nc3cc(Cl)ccc23)CC1` the entry was “inactive”; with `O=S(=O)(c1ccccc1C(F)(F)F)N1CCN(c2nc(-c3cccs3)nc3ccccc23)CC1`, “inactive”. With `CCOC(=O)c1ccc(S(=O)(=O)N2CCN(c3nc(-c4cccs4)nc4ccccc34)CC2)cc1` the entry was “inactive”; with `O=S(=O)(c1ccc2c(c1)CCCC2)N1CCN(c2nc(-c3cccs3)nc3ccccc23)CC1`, “inactive”. The result for `COc1ccc(S(=O)(=O)N2CCN(c3nc(-c4ccccc4)nc4ccccc34)CC2)cc1` reads “inactive”; that for `Cc1ccc(S(=O)(=O)N2CCN(c3nc(-c4cccs4)nc4ccccc34)CC2)cc1`, “inactive”. `N#Cc1ccccc1S(=O)(=O)N1CCN(c2nc(-c3ccccc3)nc3ccccc23)CC1`: the outcome was inactive.

`O=S(=O)(c1ccc(F)cc1)N1CCN(c2nc(-c3cccs3)nc3ccccc23)CC1`: the call was inactive. In the case of `COc1ccc(-c2nc(N3CCN(S(=O)(=O)c4ccc(C)cc4)CC3)c3ccccc3n2)cc1`, the call was inactive. Take `O=S(=O)(c1ccc(Cl)cc1)N1CCN(c2nc(-c3cccs3)nc3ccccc23)CC1`: the outcome was inactive. With `Cc1ccc(S(=O)(=O)N2CCN(c3nc(-c4ccccc4)nc4ccccc34)CC2)cc1` the entry was “inactive”; with `O=S(=O)(c1ccc(Cl)cc1)N1CCN(c2nc(-c3ccc(F)cc3)nc3cc(Cl)ccc23)CC1`, “inactive”. The result for `O=S(=O)(c1ccccc1F)N1CCN(c2nc(-c3cccs3)nc3ccccc23)CC1` reads “inactive”; that for `CCOc1ccc(S(=O)(=O)N2CCN(c3nc(-c4ccccc4)nc4ccccc34)CC2)cc1`, “inactive”. Take `O=S(=O)(c1ccc2c(c1)CCCC2)N1CCN(c2nc(-c3ccccc3)nc3ccccc23)CC1`: the call was inactive.

Take `O=S(=O)(c1ccccc1Br)N1CCN(c2nc(-c3ccccc3)nc3ccccc23)CC1`: the result was inactive. With `COc1ccc(S(=O)(=O)N2CCN(c3nc(-c4cccs4)nc4ccccc34)CC2)cc1` the entry was “inactive”. With `O=S(=O)(c1ccc(F)cc1)N1CCN(c2nc(-c3ccccc3)nc3ccccc23)CC1` the entry was “inactive”; with `COc1ccc(-c2nc(N3CCN(S(=O)(=O)c4ccccc4)CC3)c3ccccc3n2)cc1`, “inactive”. The result for `O=S(=O)(c1ccc(Cl)cc1)N1CCN(c2nc(-c3ccccc3)nc3ccccc23)CC1` reads “inactive”. Regarding `O=S(=O)(c1ccc(OC(F)(F)F)cc1)N1CCN(c2nc(-c3ccccc3)nc3ccccc23)CC1`, the call was inactive. The result for `COc1ccc(S(=O)(=O)N2CCN(c3nc(-c4cccs4)nc4ccccc34)CC2)cc1OC` reads “inactive”; that for `NS(=O)(=O)c1ccc(S(=O)(=O)N2CCN(c3nc(-c4cccs4)nc4ccccc34)CC2)cc1`, “inactive”. With `S=C(NCCCc1cnc[nH]1)NCCCN(Cc1ccc(Cl)c(Cl)c1)c1ccc(Br)cn1` the entry was “inactive”; with `O=S(=O)(c1ccccc1Br)N1CCN(c2nc(-c3cccs3)nc3ccccc23)CC1`, “inactive”. With `O=S(=O)(c1ccc(Br)cc1)N1CCN(c2nc(-c3cccs3)nc3ccccc23)CC1` the entry was “inactive”; with `CC(=O)c1ccc(S(=O)(=O)N2CCN(c3nc(-c4cccs4)nc4ccccc34)CC2)cc1`, “inactive”; with `O=S(=O)(c1ccccc1C(F)(F)F)N1CCN(c2nc(-c3ccccc3)nc3ccccc23)CC1`, “inactive”. Take `Cc1ccc(-c2nc(N3CCN(S(=O)(=O)c4ccc(F)cc4)CC3)c3ccc(Cl)cc3n2)cc1`: the outcome was inactive. Regarding `O=S(=O)(c1ccc2c(c1)OCCO2)N1CCN(c2nc(-c3ccccc3)nc3ccccc23)CC1`, the outcome was inactive. With `O=S(=O)(c1ccc2c(c1)CCC2)N1CCN(c2nc(-c3ccccc3)nc3ccccc23)CC1` the entry was “inactive”; with `O=S(=O)(c1cccc(Br)c1)N1CCN(c2nc(-c3cccs3)nc3ccccc23)CC1`, “inactive”. With `CC(C)(C)c1ccc(S(=O)(=O)N2CCN(c3nc(-c4ccccc4)nc4ccccc34)CC2)cc1` the entry was “inactive”.
